Screens as filed in PubChem.
Pf growth 96h: P. falciparum growth inhibition at 96 hours. P. falciparum luciferase reporter growth, 96 h. Potency, µM (highest dose often 28.7 µM), hits mostly inhibitors. 320,000 compounds, 6.9% hits. AID 504834; active = well fitted inhibition curve with a large enough effect; inconclusive = small, poorly fitted or top-dose-only effect, or another doubt; inactive = no such curve, though single readings can be large or run the other way
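Luminescence readout: decreased luciferase signal marks inhibited growth of reporter-expressing P. falciparum in infected red cells (2% hematocrit, 0.05% parasitemia final), exposed to compound two generations (96 h, 37 C, 5% CO2).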
Pf growth 48h: P. falciparum growth inhibition at 48 hours (one generation); P. falciparum luciferase growth in erythrocytes, 48 h; Potency, µM (top dose mostly 28.7 µM), hits mostly inhibitors; 310,000 compounds, 5.9% hits; AID 504832; active = well fitted inhibition curve with a large enough effect; inconclusive = small, poorly fitted or top-dose-only effect, or another doubt; inactive = no such curve, though single readings can be large or run the other way
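Parasite viability was followed by luminescence of a genomically integrated firefly luciferase. Cultures held 0.1% parasitemia at 2% hematocrit (final), incubated under 5% CO2 at 37 C.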
CHX counter: counter-screen hit for Shiga toxin inhibitors, cycloheximide. 300,000 compounds, 12% hits. max response, %. cell reporter, cycloheximide protein synthesis inhibition counterscreen; in the data active = max response mostly above about 13%, no sharp cut-off; inactive = mostly below about 14%; note: read at 38.3 µM for the half of the compounds with a filed dose
NS1 function inh: influenza NS1 inhibition; Potency, µM (titrated, usually from 46.1 µM); 270,000 compounds, 0.4% hits; AID 2326; note: actives are rising curves; nearly all actives have a fitted effect of over 50% in size
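Read-out: OD600 growth recovery of NS1-expressing budding yeast. Cells grown overnight at 30C in -URA glucose medium, washed, resuspended and diluted 1:100 in 2% galactose assay medium, pH 6.0. Same strain lacking NS1 served as positive control.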
Shiga inhibitor: inhibitors of Shiga toxin in Vero cells. AID 2315. Vero cells, Shiga toxin protein synthesis inhibition reporter. 290,000 compounds, 9.2% hits. inhibition, % at 38.7 µM; in the data active = inhibition mostly above about 28%, no sharp cut-off; inactive = mostly below about 43%
SARS PLP yeast: blocks SARS-CoV papain-like protease in a yeast assay. S. cerevisiae expressing SARS-CoV PLpro, growth rescue. Potency, µM (highest dose often 32.9 µM), actives largely listed as activators. 330,000 compounds, 0.19% hits; note: nearly all actives have a fitted effect of over 55% in size
Large screens that a line does not name were inactive. This is a sample that favours compounds with a hit; in the whole collection about 21% have one here. Unless noted, calls come from the whole dose curve.

COc1ccc(NC(=O)COc2ccccc2Cl)cc1S(=O)(=O)N1CCCCC1	Pf growth 96h 10µM, Pf growth 48h 12µM (no result: CHX counter, NS1 function inh, Shiga inhibitor)
O=C(CN1C(=O)/C(=C\c2cccc(Cl)c2)Oc2ccccc21)N1CCN(c2ccccn2)CC1	Pf growth 96h 9.3µM (no result: NS1 function inh)
CCCCCCN(C(=O)CCCCCN1C(=O)NC(c2ccc(Cl)cc2)C(C(=O)OCc2ccccc2)=C1C)C(C(=O)NCCCC)c1ccc(OCC(=O)OC)c(C(=O)OC)c1 (stereo not drawn)	Pf growth 96h inconclusive, Pf growth 48h 7.4µM
CCCCOc1ccc(C(=O)Nc2ccc(OCC(=O)N3CCOCC3)cc2)cc1	Pf growth 96h inconclusive, CHX counter 25.7, Shiga inhibitor 51.2
O=Cc1ccc(O)c2ncccc12	Pf growth 96h inconclusive, Pf growth 48h 6.6µM
O=C(Nc1nc2ccccc2[nH]1)c1ccccc1OC(F)F	none
Cc1ccc(C(=O)CSc2nn3c(=O)c(C(C)(C)C)nnc3s2)cc1	Pf growth 96h inconclusive
C[C@@H]1CC[C@]2(C(=O)O)CC[C@]3(C)C(=CCC4[C@@]5(C)C[C@@H](O)[C@H](O)[C@@](C)(CO)C5CC[C@]43C)C2[C@H]1C (stereo partly drawn)	none (no result: Pf growth 96h, Pf growth 48h, NS1 function inh, SARS PLP yeast)
COc1cc(/C=N/NC(N)=S)ccc1OC(=O)c1ccc(C)cc1	none (no result: Pf growth 96h)
Cc1ccc(C(=O)NC(=S)NCc2ccccc2)cc1	Pf growth 96h inconclusive, CHX counter 16
CC(=O)Nc1ccc(OCC(O)Cn2c3ccccc3c3ccccc32)c(C)c1 (stereo not drawn)	Pf growth 96h 10.4µM, Pf growth 48h inconclusive
COc1ccc(C(=O)Nc2ccc(N3CCCCCC3)cc2)cc1S(=O)(=O)N1CCOCC1	Pf growth 96h inconclusive, Pf growth 48h 11.7µM (no result: CHX counter, NS1 function inh, Shiga inhibitor)
CSc1ccccc1C(=O)NCCc1ccc(S(=O)(=O)N2CCCCC2)cc1	Pf growth 48h 5.22µM (no result: Pf growth 96h)
Cc1cc(OCC(=O)Nc2sc3c(c2C#N)CC(C)(C)NC3(C)C)c(C(C)C)cc1Cl	Pf growth 96h 7.4µM, Pf growth 48h 13µM
CCOc1ccc(NC(=O)c2nsc(Cl)c2Cl)cc1	CHX counter 40, Shiga inhibitor 94
COc1ccc2[nH]c(=O)c(CN(CC3CCCO3)C(=S)Nc3ccc(C)cc3)cc2c1 (stereo not drawn)	none
Cc1c(C)c2ccc(OCC(=O)NCCN3CCOCC3)cc2oc1=O	none
O=C(COC(=O)COc1ccccc1[N+](=O)[O-])NCc1ccc2c(c1)OCO2	none (no result: Pf growth 96h, Pf growth 48h, CHX counter, NS1 function inh, Shiga inhibitor)
Cc1c(Br)c(C(F)(F)F)nn1CC(=O)NCc1ccccc1	none
O=C(Cc1ccccc1[N+](=O)[O-])Nc1ccc2c(c1)OCCO2	Pf growth 96h inconclusive, CHX counter 55, Shiga inhibitor 89
O=C(O)c1cccc(-c2ccc(/C=N/n3cnnc3)o2)c1	none
CCOC(=O)c1ccc(-c2csc(NC(=O)CN3CCC(C)CC3)n2)cc1	Pf growth 96h inconclusive, Pf growth 48h inconclusive
CC(C)(C)NC(=O)C(c1cccs1)N(C(=O)c1csnn1)c1cccc(F)c1 (stereo not drawn)	none
CCCC(=O)N1CC(=O)Nc2ccc(C)cc2C1c1ccccc1 (stereo not drawn)	Pf growth 96h 7.4µM
COC(=O)c1ccccc1-c1ccc(/C=N/NC(N)=O)o1	none
O=C1CN(c2ccccc2)C(=S)N1c1ccccc1	none
Cc1cccc(C(=O)NC2CCN(S(=O)(=O)c3ccc(F)cc3)CC2)c1	Pf growth 96h inconclusive, Pf growth 48h inconclusive, NS1 function inh inconclusive
C/C(=N\NC(=O)COc1cc(C)cc(C)c1)c1cccc(NC(=O)C2CCC2)c1	none
Cc1ccc(Nc2nc(CSc3nnc(-c4ccccc4)n3C)cs2)cc1	Pf growth 96h inconclusive, CHX counter 31.6, Shiga inhibitor 51.6
Cc1[nH]nc2c1C(c1ccc(O)cc1)C1=C(CC(C)(C)CC1=O)N2 (stereo not drawn)	Pf growth 96h inconclusive
CCCC1(c2ccccc2)NC(=O)N(CC(=O)N2CC(=O)Nc3ccccc32)C1=O (stereo not drawn)	Pf growth 96h inconclusive, Pf growth 48h 2.9µM (no result: CHX counter, NS1 function inh, Shiga inhibitor)
COc1ccc(C(=O)Nc2ccc(NC(=O)c3ccco3)c(Cl)c2)cc1OC	none
O=C(CC12CCC(CC1)C2)NCc1ccc2c(c1)OCO2	Pf growth 96h inconclusive, CHX counter 26, Shiga inhibitor 44
CCOc1ccc(N(CC(=O)Nc2ccc(C)cc2)S(=O)(=O)c2c(C)noc2C)cc1	none (no result: Pf growth 48h)
CCOC(=O)N1CCC(Nc2c(Nc3cccc(CC)c3)c(=O)c2=O)CC1	Pf growth 96h inconclusive, Pf growth 48h 10µM
CN(C)c1ccc(C(=S)N2CCN(c3ccc([N+](=O)[O-])cc3)CC2)cc1	none
